Source: PubChem BioAssay
Compounds with a hit are over-represented: about 12% of the library has one in this group of screens.
PLK1 PBD block: blocks phosphopeptide binding to human PLK1 polo-box domain; Potency, µM, for the others: max response, negative = inhibition, usual class: inhibitors; actives 2.8% (n = 360,000); P53350; Plk1 PBD binding of FITC phosphopeptide, fluorescence polarization; AID 720504; note: potency is the fitted concentration of half-maximal effect; series mostly up to about 57 µM; % is set by controls: 0 for no effect and ±100 for the full control effect; nearly all actives have a fitted effect of over 65% in size
Target sequence (P53350 whole entry, looked up, the tested form may be a part): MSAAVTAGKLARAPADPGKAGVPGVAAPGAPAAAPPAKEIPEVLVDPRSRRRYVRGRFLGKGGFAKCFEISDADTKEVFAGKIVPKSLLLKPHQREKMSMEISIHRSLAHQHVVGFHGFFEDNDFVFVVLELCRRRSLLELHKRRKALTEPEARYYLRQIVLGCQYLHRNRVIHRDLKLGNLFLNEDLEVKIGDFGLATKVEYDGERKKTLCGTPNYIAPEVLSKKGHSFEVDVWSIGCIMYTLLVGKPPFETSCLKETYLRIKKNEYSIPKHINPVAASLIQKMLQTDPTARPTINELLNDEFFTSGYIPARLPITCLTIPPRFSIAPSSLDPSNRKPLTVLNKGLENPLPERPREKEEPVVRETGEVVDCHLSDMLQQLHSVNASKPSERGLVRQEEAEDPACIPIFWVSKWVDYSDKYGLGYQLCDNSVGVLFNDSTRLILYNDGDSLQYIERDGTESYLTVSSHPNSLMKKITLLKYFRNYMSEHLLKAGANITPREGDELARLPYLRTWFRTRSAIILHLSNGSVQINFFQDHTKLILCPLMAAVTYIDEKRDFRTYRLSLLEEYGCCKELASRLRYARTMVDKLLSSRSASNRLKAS
BAZ2B inh: inhibitors of human BAZ2B bromodomain | Q9UIF8 | AlphaScreen BAZ2B-H3K14Ac peptide displacement | Potency, µM (doses to about 114 µM), for the others: top-dose activity change, negative = inhibition, most hits filed as inhibitors | actives 4.4% (n = 360,000) | AID 504333; note: potency is the fitted concentration of half-maximal effect; % is set by controls: 0 for no effect and ±100 for the full control effect; nearly all actives have a fitted effect of over 60% in size
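AlphaScreen luminescence quantifies BAZ2B engagement of H3K14Ac peptide; the protein and biotinylated peptide are both at 50 nM final, buffer PBS pH 7.4 with 0.01% Tween-20, all steps at room temperature.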
HP1b binding inh: HP1-beta chromodomain-methylated histone interaction inhibition | AID 540317 | AlphaScreen HP1-beta / biotin-H3K9me3 peptide binding | actives 0.56% (n = 390,000) | Potency, µM (doses to about 114 µM), for the others: at the top dose activity change, negative = inhibition, most hits filed as inhibitors; note: potency is the fitted concentration of half-maximal effect; nearly all actives have a fitted effect of over 70% in size
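Compound inhibition of the preformed complex between 50 nM HP1-beta and 50 nM biotinylated H3K9me3 peptide was read by AlphaScreen. Buffer was PBS pH 7.4 with 0.01% Tween-20. Incubations ran 30 min at room temperature, with 10 ug/mL donor/acceptor beads.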
PI5P4Ka inh: inhibitors of human PI5P4K alpha; P48426; PI5P4Kalpha enzyme, ADP-Glo luminescence, 60 min; stronger effect = lower value; max response, %; actives 1.2% (n = 330,000); AID 652105; active = max response of -50% or lower; inconclusive = between -30% and -50%; inactive = -30% or higher; note: value at the top dose of about 77 µM; % is set by controls: 0 for no effect and ±100 for the full control effect
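ADP-Glo luminescence end-point after a 60 min room-temperature kinase reaction. PI5P4Kalpha and substrate in HEPES pH 7.4 buffer with EGTA, 0.1% CHAPS and 5% DMSO; ATP at 5 microM final.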
G9a block: blocks human histone lysine methyltransferase G9a; Q96KQ7; G9a H3K9 monomethylation, AlphaScreen, 2 h; Potency, µM (titrated, usually from 102 µM), for inactives: top-dose activity, negative = inhibition, actives largely listed as inhibitors; actives 8.8% (n = 350,000); AID 504332; note: potency is the fitted concentration of half-maximal effect; % is set by controls: 0 for no effect and ±100 for the full control effect; nearly all actives have a fitted effect of over 75% in size
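AlphaScreen detection with an anti-monomethyl H3K9 antibody quantified product after a 2 h room-temperature reaction containing 500 nM biotinylated H3K9 peptide, 20 µM SAM and 20 nM enzyme, which had been preincubated 15 min with compound.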
JMJD2A Tudor: blocks the human JMJD2A Tudor domain; O75164; AlphaScreen JMJD2A-Tudor / H3K4me3 peptide binding; Potency, µM (top dose mostly 114 µM), without a hit: at the top dose activity change, negative = inhibition, hits mostly inhibitors; actives 4.4% (n = 390,000); AID 504339; note: potency is the fitted concentration of half-maximal effect; % is set by controls: 0 for no effect and ±100 for the full control effect; nearly all actives have a fitted effect of over 50% in size
The depositor's hits bear a star; [ ] = remark or other dose. Unless noted, calls come from the whole dose curve; as a rule, active = well fitted curve in the direction sought with a large enough effect; inconclusive = small, poorly fitted or top-dose-only effect, or another doubt; inactive = no such curve, though single readings can be large; an effect the other way counts as inactive or inconclusive.

Results for CCCCC1CC(=O)NC1(C(=O)OCC)C(=O)OCC (stereo not drawn) ?
PLK1 PBD block: -6%; HP1b binding inh: 19%; PI5P4Ka inh: 3; JMJD2A Tudor: -8%

Results for CCN(CC(=O)Nc1ccc(NC(C)=O)cc1)C(=O)c1ccc(NC2CC2)c([N+](=O)[O-])c1 ?
PLK1 PBD block: -1%; BAZ2B inh: -36%; HP1b binding inh: 7%; PI5P4Ka inh: 5; G9a block: 1%[0.501 µM]; JMJD2A Tudor: -17%

Results for O=C(Nc1ccc(F)cc1F)c1cc(-c2ccc(Cl)cc2)on1 ?
BAZ2B inh: 2%; HP1b binding inh: 34%; G9a block: 0%[59 µM]; JMJD2A Tudor: 1%

What do the screens show for `COc1ccc(CCNc2ncnc3onc(C)c23)c(OC)c1`?
BAZ2B inh: 12%[57.1 µM]; HP1b binding inh: 43%; G9a block: 0%[59 µM]; JMJD2A Tudor: 11%

What do the screens show for `CC(C)(C)c1nnc(NS(=O)(=O)c2ccc([N+](=O)[O-])cc2)s1`?
PLK1 PBD block: 24µM*; BAZ2B inh: -3%; HP1b binding inh: -13%; PI5P4Ka inh: -14; G9a block: 10µM*; JMJD2A Tudor: -29%

What do the screens show for `Cc1ccc(C2C(C#N)=C(N)Oc3n[nH]c(-c4ccccc4)c32)o1` (stereo not drawn)?
PLK1 PBD block: 3.4µM*; BAZ2B inh: inconclusive; HP1b binding inh: inconclusive; PI5P4Ka inh: -67*; G9a block: 22µM*; JMJD2A Tudor: 16µM*

How did Cn1c(=O)c([N+](=O)[O-])c(NCc2ccccc2)c2ccccc21 do in these assays?
PLK1 PBD block: -2%; BAZ2B inh: -1%; HP1b binding inh: 40%; PI5P4Ka inh: -6; G9a block: 50µM*; JMJD2A Tudor: -6%

What do the screens show for `NC1(C(=O)O)CCCCC1c1ccccc1` (stereo not drawn)?
PLK1 PBD block: 2%; HP1b binding inh: -2%; PI5P4Ka inh: -6; JMJD2A Tudor: 1.4µM*

Results for CC[n+]1c(C)n(C)c2cc(S(=O)(=O)N(C)C)ccc21 ?
PLK1 PBD block: -8%; BAZ2B inh: -39%; HP1b binding inh: 20%; PI5P4Ka inh: 3; JMJD2A Tudor: inconclusive

Results for CC(O)(c1cccnc1)c1nc(-c2cccc3cccnc23)cs1 (stereo not drawn) ?
PLK1 PBD block: -2%; PI5P4Ka inh: -22

How did COC(=O)c1cc(Br)c(=O)n(CCN2CCCC2)c1 do in these assays?
PLK1 PBD block: -4%; BAZ2B inh: -2%[57.1 µM]; HP1b binding inh: 42%; PI5P4Ka inh: -1; G9a block: 50µM*; JMJD2A Tudor: -20%

How did Cc1ccc2c(c1)NC(=O)C(CC(=O)N(C)Cc1ccccc1)O2 (stereo not drawn) do in these assays?
PLK1 PBD block: inconclusive; BAZ2B inh: -2%; HP1b binding inh: 42%; PI5P4Ka inh: 0; G9a block: 50µM*; JMJD2A Tudor: -9%

How did CC(C)N(CC#CCC(O)(c1ccccc1)c1ccccc1)CCO do in these assays?
PLK1 PBD block: -6%; BAZ2B inh: 79µM*; HP1b binding inh: 20%; PI5P4Ka inh: 10; G9a block: 13µM*; JMJD2A Tudor: -2%[11.4 µM]

What do the screens show for `CC(=O)c1c(C)[nH]c(C(=O)NNC(=O)c2ccc(C)cc2)c1C`?
PLK1 PBD block: 0%; HP1b binding inh: 28%; PI5P4Ka inh: -1; JMJD2A Tudor: -13%

What do the screens show for `O=[N+]([O-])c1ccc(N/N=C2\CC3CC=CC23)cc1` (stereo not drawn)?
PLK1 PBD block: -4%; BAZ2B inh: inconclusive; HP1b binding inh: 16%; PI5P4Ka inh: 4; G9a block: 45µM*; JMJD2A Tudor: inconclusive
